# Measured values published in PubChem BioAssay AID1259309 (ICCB-Longwood Screening Facility, Harvard Medical School, 2017).
# Where “and” joins values, the source holds several entries; their conditions need not be identical. Identical values can stand only once. About 1,800 (0.55%) of roughly 330,000 compounds were called active. Rule as the data show it: active = growth inhibition above about 68%; inactive = the rest. The full list was thinned out, with actives kept by preference. Where a structure was tested more than once in an assay, its records may differ in their call.
# Assay: growth inhibition of ugtP-null S. aureus, primary screen, RN4220 ugtP deletion, OD600 (AID 1259309);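 also: plate controls were untreated wells for no effect and antibiotic for full effect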
# Details: 16 h, stronger effect = higher value
row,SMILES,growth inhibition
1,Cc1cc(C(=O)NNC(=S)Nc2ccccc2C)cs1,-0.4% (inactive)
2,COc1ccccc1NC(=O)CC(C)=NNC(=O)c1ccccn1,3.4% (inactive)
3,CCN(CC(=O)Nc1ccc(OC)cc1)C(=O)CSCc1ccc(C)cc1,3.82% (inactive)
4,Cc1cc(C)nc(N=C(N)Nc2ccc(SC(F)F)cc2)n1,20% (inactive)
5,O=C(Nc1nnc(-c2ccccc2)o1)c1cc(-c2cccs2)nc2ccccc12,96.3% (active)
6,COc1ccc2c(c1)C(=O)CC(c1ccccc1)O2 (stereo not drawn),6.73% (inactive)
7,COc1ccc(C=NNC(=O)COc2ccc(C(C)(C)C)cc2)cc1Cn1nc(C)cc1C,0.349% (inactive)
8,CC(=O)c1cccc(NC(=O)C2COc3ccccc3O2)c1 (stereo not drawn),8.46% (inactive)
9,Cc1ccc(C=NNC(=O)CSc2nc3ccccc3c(=O)n2-c2ccccc2)s1,-33.9% (inactive)
10,O=c1[nH]ncc(NN=Cc2cccnc2)c1Cl,8.44% (inactive)
11,O=S(=O)(c1ccccc1)c1nc(-c2ccccc2)oc1NCCCN1CCOCC1,2.69% (inactive)
12,Cc1[nH]n(-c2cccc(Cl)c2)c(=O)c1-c1ccc(Cl)cc1,87.7% (active)
13,CC(=NNc1ccc(S(=O)(=O)N2CCCCC2)cn1)c1ccc(O)cc1,-0.0996% (inactive)
14,CCC(=NOC(=O)c1cccc(C)c1)C(=O)c1cccs1,-0.652% (inactive)
15,c1ccc2c(CNn3cnnc3)cccc2c1,4.79% (inactive)
16,Oc1ccc(C2Nc3cccc4cccc(c34)N2)cc1,96.6% (active)
17,Cc1cc(C)n(C(=O)C(C#N)=NNc2cc(Cl)cc(Cl)c2)n1,99.7% (active)
18,O=[N+]([O-])c1cccc(C=NNc2nc(NCc3ccccc3)nc(N3CCOCC3)n2)c1O,1.29% (inactive)
19,OCCN(Cc1ccccc1)Cc1ccc(Cl)cc1,-6.5% (inactive)
20,COc1ccc(O)c(C=NNC(=O)CN2CCS(=O)(=O)CC2)c1,-0.335% (inactive)

row,SMILES,growth inhibition
1,CCC(=O)N(C)CCc1cc2c(c(OC)c1C=NNC(=O)c1ccccc1O)OCO2,9.87% (inactive)
2,COc1ccc(-c2csc3ncnc(N4CCN(S(=O)(=O)c5cccc(F)c5)CC4)c23)cc1,-16.7% (inactive)
3,O=C(Nc1nnc(C2COc3ccccc3O2)o1)c1ccc(F)cc1 (stereo not drawn),90.2% (active)
4,O=C(/C=C/c1ccc([N+](=O)[O-])o1)NNC(=O)c1ccc(F)cc1,98.7% (active)
5,CCCCCCCCCCCCn1ccc(=N)cc1,101% (active)
6,Fc1ccc(-c2ccc(C=Nn3cnnc3)o2)cc1,3.75% (inactive)
7,CCOc1ccc(C=NNc2cc(N3CCOCC3)nc(C)n2)c(O)c1,1.85% (inactive)
8,O=S(=O)([N-]c1nc2ccccc2nc1-[n+]1ccc(Cc2ccccc2)cc1)c1ccc(Br)s1,95.2% (active)
9,COc1ccc(-c2csc3ncnc(N4CCN(S(=O)(=O)c5ccccc5C#N)CC4)c23)cc1,95.8% (active)
10,Cc1nnc(SCc2cc(=O)[nH]c(N3CCN(Cc4ccccc4)CC3)n2)s1,0.849% (inactive)
11,N#CC(=C(O)CCl)c1nnc2n1CCCCC2,4.05% (inactive)
12,CC(=NNC(=O)c1ccncc1)c1ccc(NC(=O)c2ccc(Cl)cc2Cl)cc1,-4.36% (inactive)
13,Cc1ccc(OCC(=O)NN=Cc2ccc3c(c2)OCO3)cc1C,-11% (inactive)
14,O=c1c2nnn(-c3ccccc3)c2ncn1CC=Cc1ccccc1,12.1% (inactive)
15,COC(=O)NN=Cc1cc(Br)ccc1OCc1ccccc1,20.2% (inactive)
16,COc1ccc(-c2nc(N)ncc2-c2ccc(Cl)cc2)c(O)c1,-8.46% (inactive)
17,CC(=O)c1ccc(NC(=S)NC(=O)CC(C)C)cc1,29.6% (inactive)
18,CCc1ccc2c(c1)C(=O)C[C@]1(CCCC(C)C1)O2 (stereo partly drawn),5.31% (inactive)
19,CC(C)=CCc1c(O)c(CC=C(C)C)c2occ(-c3ccc(O)cc3)c(=O)c2c1O,98.5% (active)
20,OCCC1CC(O)C(O)[C@@]2(CCCc3ccccc3O2)O1 (stereo partly drawn),-2.74% (inactive) and 36.1% (inactive) and 95.4% (active)

row,SMILES,growth inhibition
1,Cc1ccc(N2C(=O)C3N=NN(CC(=O)N4N=C(c5cccc6ccccc56)CC4c4ccccc4)C3C2=O)cc1 (stereo not drawn),-14.5% (inactive)
2,COc1cccc(C=NNc2ncnc(N)c2[N+](=O)[O-])c1OC,-0.174% (inactive)
3,O=C(NC(=S)NC1CCCCC1)c1ccc(Cl)cc1,82.7% (inactive)
4,COc1ccc(CNC(=O)CCN2C(=O)c3ccccc3C2=O)cc1,0.235% (inactive)
5,C#CCOCCOCCOCCNc1nc(N2CCN(C(=O)C(CCCCN)n3cc(CCCC)nn3)CC2)nc(N2CCN(C(=O)C(C(C)CC)n3cc(CCCN=C(N)N)nn3)CC2)n1 (stereo not drawn),11.2% (inactive)
6,CC[C@@]12C(=O)N(c3ccccc3)C(=O)N1C(c1cccc(C)c1)C1C(=O)N(Cc3ccccc3)C(=O)C12 (stereo partly drawn),3.88% (inactive)
7,O=c1ccnc(Nc2ccc(Cl)cc2)[nH]1,-0.107% (inactive)
8,COC(=O)C1C[C@@]2(O)C(O)C(O)C(O)CC2N1Cc1cc(F)ccc1F (stereo partly drawn),-1.93% (inactive)
9,COc1ccc(C(=O)Nc2ccccc2C(=O)NN=Cc2ccccc2OC)cc1,10.4% (inactive)
10,O=C(CSc1nc2ccccc2c(=O)n1-c1ccccc1F)N1CCOCC1,-0.774% (inactive)
11,O=C(CN1CCCCCC1)Nc1ccc(Br)cc1[N+](=O)[O-],5.98% (inactive)
12,CC(=NNC(=O)c1ccc(F)cc1)c1ccccn1,-8.87% (inactive)
13,COc1ccc(C2=NN(c3nc4ccccc4s3)C(=O)C2)cc1,99% (active)
14,O=C(Cn1nc2ccccc2n1)NN=Cc1cc(Cl)cc([N+](=O)[O-])c1O,2.61% (inactive)
15,O=C(O)CS/C(=C\c1ccc(F)cc1)c1nc2ccccc2s1,-0.309% (inactive)
16,COc1ccc(NS(=O)(=O)c2ccc(NC(=S)NC(=O)CC(C)C)cc2)cc1,88% (active)
17,OCCC1CC(O)C(O)[C@]2(Cc3ccccc3O2)O1 (stereo partly drawn),-11.4% (inactive) and -1.82% (inactive) and 6.13% (inactive)
18,COCCN=C1NC(c2cccc(C(F)(F)F)c2)C(C(=O)OC)=C(C)N1Cc1ccccc1 (stereo not drawn),-23% (inactive)
